# Source: PubChem BioAssay (NCATS)
# Values joined by “and” are separate entries in the source; they are usually repeats but may differ in a detail not shown here. Equal entries are not always repeated. Results filed as inconclusive are left out. Where a call stands in place of a potency, no number is given. Values without a mark were called inactive. Active and inactive are the calls of the source. Calls come from the whole dose curve; as a rule, active = well fitted curve in the direction sought with a large enough effect; inconclusive = small, poorly fitted or top-dose-only effect, or another doubt; inactive = no such curve, though single readings can be large; an effect the other way counts as inactive or inconclusive.
# Assays:
# [1] = tested on: W2; experiment: qHTS profiling for inhibitors of Plasmodium falciparum proliferation (AID 504749); note: nearly all actives have a fitted effect of over 60% in size; settings: P. falciparum in erythrocytes, SYBR Green DNA, 72 h; series mostly up to 28.7 µM
# Method in brief: (§1)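 SYBR Green fluorescence of parasite DNA, read after lysis and overnight dark incubation, measured growth over 72 h in erythrocyte culture at 0.3% parasitemia and 2.5% hematocrit. Data normalised to DMSO and 0.29 uM artemisinin, with plate-drift correction.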
# [2] = tested on: CRL-7250; experiment: Cytotoxic Profiling of Annotated Libraries Using Quantitative High-Throughput Screening (AID 1296008); settings: Five cell lines viability, CellTiter-Glo ATP luminescence, 48-72 h; max response: stronger effect = lower value; note: nearly all actives have a fitted effect of over 60% in size
# Method in brief: (§2)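 Cytotoxicity was measured as CellTiter-Glo ATP luminescence, read after 10 min at room temperature. Compound treatment of the cells lasted 48 or 72 hr at 37 degrees Celsius in a qHTS format.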
# [3] = tested on: KB-3-1; experiment: as above; settings: Five cell lines viability, CellTiter-Glo ATP luminescence, 48-72 h; max response: stronger effect = lower value
# Method in brief: as §2
# [4] = tested on: NIH3T3; experiment: as above; settings: Five cell lines viability, CellTiter-Glo ATP luminescence, 48-72 h; max response: stronger effect = lower value
# Method in brief: as §2
# [5] = tested on: MCC-13; experiment: qHTS assay to identify novel small-molecules to repurpose for Merkel cell carcinoma treatment (AID 1296009); settings: MCC and control cell lines, CellTiter-Glo viability, 72 h; series mostly up to 46 µM; note: nearly all actives have a fitted effect of over 60% in size
# Method in brief: (§3)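 Cell viability, measured as CellTiter-Glo luminescence, was normalized between DMSO and no-cell wells. The cells had been exposed to 8- or 11-point compound dilutions for 72 hr at 37 degree celsius.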
# [6] = tested on: MCC-26; experiment: as above; settings: MCC and control cell lines, CellTiter-Glo viability, 72 h; series mostly up to 46 µM
# Method in brief: as §3
# [7] = tested on: MKL-1; experiment: as above; settings: MCC and control cell lines, CellTiter-Glo viability, 72 h; series mostly up to 46 µM
# Method in brief: as §3
# [8] = tested on: MKL-2; experiment: as above; settings: MCC and control cell lines, CellTiter-Glo viability, 72 h; series mostly up to 46 µM
# Method in brief: as §3
# [9] = tested on: NIH3T3; experiment: as above; settings: MCC and control cell lines, CellTiter-Glo viability, 72 h
# Method in brief: as §3
# [10] = tested on: UISO; experiment: as above; settings: MCC and control cell lines, CellTiter-Glo viability, 72 h; series mostly up to 46 µM
# Method in brief: as §3
# [11] = tested on: WaGa; experiment: as above; settings: MCC and control cell lines, CellTiter-Glo viability, 72 h; series mostly up to 46 µM
# Method in brief: as §3
# [12] = tested on: C33A; experiment: Primary qHTS to identify gynecologic anti-cancer compounds using libraries of approved drugs and bioactive compounds (AID 1345084); settings: Gynecologic cancer cell panel viability, ATPlite luminescence, 48 h; series mostly up to 57.5 µM; note: nearly all actives have a fitted effect of over 55% in size
# Method in brief: (§4)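 Cells, 1,000 per well, were allowed to settle for 16 h at 37 C before compound addition. Five concentrations were tested for 48 h, and viability was read by ATPlite luminescence after 15 min at room temperature.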
# [13] = tested on: CAOV3; experiment: as above; settings: Gynecologic cancer cell panel viability, ATPlite luminescence, 48 h; series mostly up to 57.5 µM
# Method in brief: as §4
# [14] = tested on: CASKI; experiment: as above; settings: Gynecologic cancer cell panel viability, ATPlite luminescence, 48 h; series mostly up to 57.5 µM
# Method in brief: as §4
# [15] = tested on: HaCat; experiment: Cytotoxic Profiling of Annotated Libraries Using Quantitative High-Throughput Screening (AID 1296008); settings: Five cell lines viability, CellTiter-Glo ATP luminescence, 48-72 h; max response: stronger effect = lower value; note: nearly all actives have a fitted effect of over 60% in size
# Method in brief: as §2
# [16] = tested on: CRL-7250; experiment: qHTS assay to identify novel small-molecules to repurpose for Merkel cell carcinoma treatment (AID 1296009); settings: MCC and control cell lines, CellTiter-Glo viability, 72 h; series mostly up to 44.8 µM; note: nearly all actives have a fitted effect of over 60% in size
# Method in brief: as §3
# [17] = tested on: HEK293; experiment: Cytotoxic Profiling of Annotated Libraries Using Quantitative High-Throughput Screening (AID 1296008); settings: Five cell lines viability, CellTiter-Glo ATP luminescence, 48-72 h; max response: stronger effect = lower value; note: nearly all actives have a fitted effect of over 60% in size
# Method in brief: as §2
# [18] = tested on: TAB165; experiment: qHTS profiling for inhibitors of Plasmodium falciparum proliferation (AID 504749); note: nearly all actives have a fitted effect of over 60% in size; settings: P. falciparum in erythrocytes, SYBR Green DNA, 72 h; series mostly up to 28.7 µM
# Method in brief: as §1
# [19] = tested on: HACAT; experiment: qHTS assay to identify novel small-molecules to repurpose for Merkel cell carcinoma treatment (AID 1296009); settings: MCC and control cell lines, CellTiter-Glo viability, 72 h; at 44.8 µM (top of the series) unless noted; note: nearly all actives have a fitted effect of over 60% in size
# Method in brief: as §3
# [20] = tested on: HEK293T; experiment: as above; settings: MCC and control cell lines, CellTiter-Glo viability, 72 h; at 44.8 µM (top of the series)
# Method in brief: as §3
# [21] = at 44.8 µM (top of the series) unless noted
# Potency is the fitted concentration of half-maximal effect.
structure (smiles),measurement,setting,value
CCCN1CCC[C@@H]2Cc3[nH]ncc3C[C@H]21,Potency,[1],inactive
same,max response,[2],4.64%
same,max response,[3],-4.95%
same,outcome,[4],inactive
same,Potency,[5],inactive
same,Potency,[6],inactive
same,Potency,[7],inactive
same,Potency,[8],inactive
same,outcome,[9]; [21],inactive
same,Potency,[10],inactive
same,Potency,[11],inactive
same,Potency,[12],inactive
same,Potency,[13],inactive
same,Potency,[14],inactive
CCN(CC)CCN1C(=O)CN=C(c2ccccc2F)c2cc(Cl)ccc21,Potency,[1],4.78 µM (active)
same,max response,[2],-7.13%
same,max response,[15],0.85%
same,max response,[3],-5.99%
same,outcome,[4],inactive
same,Potency,[5],inactive
same,Potency,[6],inactive
same,Potency,[7],inactive
same,Potency,[8],inactive
same,outcome,[9]; [21],inactive
same,Potency,[10],inactive
same,Potency,[11],inactive
same,Potency,[12],inactive
same,Potency,[13],inactive
same,Potency,[14],inactive
COc1cc2nc(N3CCN(C(=O)C4CCCO4)CC3)nc(N)c2cc1OC (stereo unspecified),outcome,[16],inactive
C[C@@H]1O[C@@H](O[C@H]2C[C@@H](O)[C@]3(CO)[C@H]4[C@H](O)C[C@]5(C)[C@@H](C6=CC(=O)OC6)CC[C@]5(O)[C@@H]4CC[C@]3(O)C2)[C@H](O)[C@H](O)[C@H]1O,Potency,[2],29.6 nM (active) and 84.1 nM (active) and 89.3 nM (active)
same,Potency,[15],266 nM (active) and 142 nM (active)
same,Potency,[3],52.6 nM (active) and 46.1 nM (active) and 112 nM (active)
same,outcome,[4],inactive
same,Potency,[6],0.235 µM (active)
same,Potency,[7],148 nM (active) and 119 nM (active)
same,Potency,[8],0.118 µM (active)
same,outcome,[9]; at 17.4 µM (top of the series),inactive
same,outcome,[9]; at 44.8 µM (top of the series),inactive
same,Potency,[10],83.3 nM (active) and 59.6 nM (active)
same,Potency,[11],66.2 nM (active) and 59.6 nM (active)
same,Potency,[12],100 nM (active) and 126 nM (active)
same,Potency,[13],251 nM (active) and 199 nM (active)
same,Potency,[14],562 nM (active) and 794 nM (active)
Cc1cccc(C)c1OCC(C)N (stereo unspecified),outcome,[16],inactive
CNC(=O)N1N=C(c2ccc(N)cc2)c2cc3c(cc2CC1C)OCO3 (stereo unspecified),Potency,[17],23.1 µM (active)
same,max response,[15],-13.3% and -0.52%
same,max response,[4],-39.3%
same,Potency,[7],inactive
same,Potency,[8],7.43 µM (active)
same,Potency,[11],16.6 µM (active)
same,Potency,[12],inactive
Nc1cc(-c2ccncc2)c[nH]c1=O,outcome,[16],inactive
c1ccc2c(c1)OCC(C1=NCCN1)O2 (stereo unspecified),Potency,[18],inactive
same,Potency,[2],23.7 µM (active)
same,max response,[3],29.1%
same,Potency,[4],15 µM (active)
same,Potency,[7],26.6 µM (active)
same,Potency,[8],5.96 µM (active)
CCOC(=O)[C@H](CCc1ccccc1)N[C@@H](C)C(=O)N1Cc2cc(OC)c(OC)cc2C[C@H]1C(=O)O,outcome,[16],inactive
C[C@]12C/C(=C/O)C(=O)C[C@@H]1CC[C@@H]1[C@@H]2CC[C@@]2(C)[C@H]1CC[C@]2(C)O,Potency,[18],inactive
same,max response,[17],-8.16%
same,outcome,[15],inactive
same,max response,[3],-12.7%
same,max response,[4],1.95%
same,outcome,[19],inactive
same,Potency,[5],inactive
same,Potency,[6],inactive
same,Potency,[12],inactive
same,Potency,[13],inactive
same,Potency,[14],inactive
COC[C@@H](NC(C)=O)C(=O)NCc1ccccc1,max response,[17],-4.08%
same,outcome,[15],inactive
same,max response,[3],8.88%
same,max response,[4],2.94%
same,outcome,[19],inactive
same,Potency,[5],inactive
same,Potency,[6],inactive
same,Potency,[7],inactive
same,Potency,[8],inactive
same,Potency,[10],inactive
same,Potency,[11],inactive
same,Potency,[12],inactive
same,Potency,[13],inactive
same,Potency,[14],inactive
COc1ccccc1N1CCNCC1,Potency,[18],inactive
same,Potency,[1],inactive
same,outcome,[15],inactive
same,max response,[3],-11%
same,max response,[4],-4.83%
same,outcome,[19],inactive
same,outcome,[20],inactive
same,Potency,[5],inactive
same,Potency,[6],inactive
same,Potency,[7],inactive
same,Potency,[8],inactive
same,Potency,[10],inactive
same,Potency,[11],inactive
same,Potency,[12],inactive
same,Potency,[13],inactive
same,Potency,[14],inactive
COC1=CC(=O)C[C@@H](C)[C@]12Oc1c(Cl)c(OC)cc(OC)c1C2=O,outcome,[16],inactive
O=C(c1ccc(OCCN2CCCCC2)cc1)c1c(-c2ccc(O)cc2)sc2cc(O)ccc12,outcome,[16],inactive
CO[C@]12CC[C@@]3(C[C@@H]1[C@](C)(O)C(C)(C)C)[C@@H]1Cc4ccc(O)c5c4[C@@]3(CCN1CC1CC1)[C@H]2O5,Potency,[17],21.5 µM (active)
same,Potency,[5],53.9 µM (active)
same,Potency,[8],34 µM (active)
same,Potency,[10],24.1 µM (active)
C[C@@H](NCCCc1cccc(C(F)(F)F)c1)c1cccc2ccccc12,outcome,[16],inactive
Cc1cccc(C)c1NC1=NCCCS1,Potency,[1],4.26 µM (active)
same,max response,[2],-7.18%
same,max response,[15],-7.27%
same,max response,[3],-1.86%
same,max response,[4],1%
same,Potency,[5],inactive
same,Potency,[6],inactive
same,Potency,[7],inactive
same,Potency,[8],inactive
same,Potency,[10],inactive
same,Potency,[11],inactive
same,Potency,[12],inactive
same,Potency,[13],inactive
same,Potency,[14],inactive
C[C@]12CCC(=O)C(O)=C1CC[C@@H]1[C@@H]2CC[C@]2(C)C(=O)CC[C@@H]12,max response,[2],-13.2%
same,max response,[15],-15.5%
same,max response,[3],-15.7%
same,max response,[4],-5.78%
same,Potency,[5],inactive
same,Potency,[7],inactive
same,Potency,[8],inactive
same,Potency,[10],inactive
same,Potency,[11],inactive
same,Potency,[12],inactive
same,Potency,[13],inactive
same,Potency,[14],inactive
CC[C@@H](CO)NC(=O)[C@@H]1C=C2c3cccc4[nH]cc(c34)C[C@H]2N(C)C1,Potency,[18],inactive
same,Potency,[1],inactive
same,max response,[2],-1.45%
same,max response,[15],-5.68%
same,max response,[3],37.2%
same,max response,[4],-3.83%
same,Potency,[5],inactive
same,Potency,[6],inactive
same,Potency,[7],inactive
same,Potency,[8],inactive
same,Potency,[10],inactive
same,Potency,[11],inactive
same,Potency,[12],inactive
same,Potency,[13],inactive
same,Potency,[14],inactive
CNS(=O)(=O)Cc1ccc2[nH]cc(CCN(C)C)c2c1,outcome,[16],inactive
CCOC(=O)C1(c2ccccc2)CCN(CCC(C#N)(c2ccccc2)c2ccccc2)CC1,Potency,[18],2.51 µM (active)
same,Potency,[1],4.78 µM (active)
same,max response,[15],-18.2%
same,max response,[3],-29%
same,max response,[4],-8.7%
same,Potency,[5],inactive
same,Potency,[6],inactive
same,Potency,[7],inactive
same,Potency,[12],inactive
same,Potency,[13],inactive
same,Potency,[14],inactive
c1ccc(C2CC2)c(OCC2=NCCN2)c1,Potency,[18],inactive
same,Potency,[1],13.5 µM (active)
same,max response,[17],-2.25%
same,outcome,[15],inactive
same,max response,[3],1.77%
same,max response,[4],-5.7%
same,outcome,[19],inactive
same,Potency,[5],inactive
same,Potency,[7],inactive
same,Potency,[8],inactive
same,Potency,[10],inactive
same,Potency,[11],inactive
same,Potency,[12],inactive
same,Potency,[13],inactive
same,Potency,[14],inactive
